# From PubChem BioAssay (NCI)
# Where “and” joins values, the source holds several entries; their conditions need not be identical. Identical values can stand only once. The panel holds about 83,000 compounds, 20% with a hit somewhere; the sample as a whole holds those more often.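 In brief: 96-well plates, 48 h treatment, single concentration, percent growth endpoint.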 Calls of active or inactive are those of the source. Rule for the calls: active = growth percent below 10; inactive = the rest.
# System: MDA-MB-468 breast
# Assay: NCI-60 one-dose screen, 48 h (100 = growth as untreated, 0 = no growth, -100 = all killed)
# Details: 10 µM unless noted
row,Structure (SMILES),growth
1,COc1c(N2CC3CCCNC3C2)c(F)cc2c(=O)c(C(=O)N/N=C/c3ccc(Br)cc3)cn(C3CC3)c12 (centres undefined),97% (inactive)
2,CC/C=C\C[C@H]1C/C=C2/C(=O)C=C[C@H]2C/C=C\CCCC(=O)O1,31.7% (inactive)
3,Cn1nc(C(F)(F)F)c(-c2cc(C(F)(F)F)cc(C(F)(F)F)c2)c1-c1ccc(OCc2ccc(Cl)cc2)cc1O,-5% (active)
4,O=C(c1nn(-c2ccccc2)c2c1CC(NCc1ccc(F)cc1)CC2)N1CCCCC1 (centres undefined),97% (inactive)
5,CCOc1ccc(N2C(N)=NC(N)=NC2(C)C)cc1,-0.227% (active) and 56.3% (inactive)
6,O=C1Nc2ccccc2C1=NC1CCCCC1,102% (inactive)
7,CCN(CC)CCNc1cc(-c2cccc(OC(F)(F)F)c2)nc2ccc(N3CCCC3)cc12,28.6% (inactive) and -38.3% (active) and 0.911% (active)
8,Cc1ccccc1C1N=C2Oc3ccccc3C=C2C(=O)N1 (centres undefined),21.8% (inactive)
9,CC(=O)NC(C)(C)C(=O)N[C@@H](C)C(=O)NC(C)(C)C(=O)N[C@@H](C)C(=O)NC(C)(C)C(=O)N[C@@H](C)C(=O)N[C@@H](CCC(N)=O)C(=O)NC(C)(C)C(=O)N[C@H](C(=O)NC(C)(C)C(=O)NCC(=O)N[C@@H](CC(C)C)C(=O)NC(C)(C)C(=O)N1CCC[C@H]1C(=O)N[C@H](C(=O)NC(C)(C)C(=O)NC(C)(C)C(=O)N[C@@H](CCC(N)=O)C(=O)N[C@@H](CCC(N)=O)C(=O)N[C@H](CO)CC1CCCCC1)C(C)C)C(C)C,3.04% [5 µM] (active)
10,NCCCNc1nc2ccccc2c2c(=O)c3cccc(F)c3sc12,-11.3% (active)
11,Cc1cc(-c2ccc3nc(N)sc3c2)nc2ccc3[nH]ncc3c12,5.34% (active)
12,COc1cc(/C=C2\Oc3cc(OCCCN4CCCC4)ccc3C2=O)cc(OC)c1,42.3% (inactive)
13,CC(=O)CC(=O)OC/C=C(/C)CCC=C(C)C,97.6% (inactive)
14,O=C(Nc1ccc(Cl)cc1F)c1ccccc1O,6.26% (active)
15,O=C(Cc1nc2ccc([N+](=O)[O-])cc2nc1CC(=O)c1ccccc1)c1ccccc1,68.9% (inactive)
16,COc1ccc(NC2=NC(C)(CO)CS2)cc1 (centres undefined),108% (inactive)
17,CCOC(C)(c1ccc(Cl)cc1)C1CCNCC1 (centres undefined),90.9% (inactive)

row,Structure (SMILES),growth
1,O=c1cc(-c2ccc(OCc3ccccc3)cc2)oc2c(I)c(OCc3ccccc3)cc(OCc3ccccc3)c12,102% (inactive)
2,CC1CCCN(CCCCCOc2ccc3oc4ccc(Cl)cc4c(=O)c3c2)C1 (centres undefined),68.7% (inactive)
3,CC[C@]1(O)C[C@@H]2CN(CCc3c([nH]c4ccccc34)[C@@](C(=O)OC)(c3cc4c(cc3OC)N(C)[C@H]3[C@@](O)(C(=O)OC)[C@H](OC(C)=O)[C@]5(CC)C=CCN6CC[C@]43[C@@H]65)C2)C1,19.8% (inactive)
4,CC1=C(/C=C/C(C)=C/C=C/C(C)=C/C(=O)O)C(C)(C)CCC1,99.9% (inactive) and 110% (inactive)
5,CCO/C=C1\SC(=S)N(c2cccc(O)c2)C1=O,87.6% (inactive)
6,COc1ccc2c(c1)C/C(=C\c1cc(-c3ccc4c(c3)OCO4)n[nH]1)C2=O,37.8% (inactive)
7,CCc1ccc(SC2c3ccc(N(CC)CC)cc3Oc3nc(N)c(C#N)c(N)c32)cc1 (centres undefined),-41% (active)
8,O=C1C(=C(O)c2ccccc2)C(=O)c2ccccc21,120% (inactive)
9,Cn1cc(-c2nc(-c3c[nH]c4c(Cl)nccc34)cs2)c2cc(F)ccc21,1.89% (active)
10,COc1ccc(/C=C/C(=O)Nc2ccc(-c3nc4ccc(OC)cc4s3)cc2)cc1,67.2% (inactive)
11,COc1ccc(C(=O)CSc2nc3c(c(Nc4ccc(S(N)(=O)=O)cc4)n2)CCCC3)cc1,108% (inactive)
12,CC(=O)NC1(C(=O)O)CCCC1,116% (inactive)
13,COC1OC(CO)C(OC)C(O)C1O (centres undefined),87.1% (inactive)
14,O=C(Nc1ccc(F)cc1)Nc1ccc(NC(=O)c2cc(Cl)nc3ccccc23)cc1,38.7% (inactive)
15,C=C(C)[C@@H]1CC[C@]2(C(=O)NCCNCCNCCN)CC[C@]3(C)[C@H](CC[C@@H]4[C@@]5(C)CC[C@H](O)C(C)(C)[C@@H]5CC[C@]43C)[C@@H]12,-48.6% [100 µM] (active)
16,COc1ccc(-c2csc(NC(=O)c3cc(O)c(O)c(O)c3)n2)cc1,78.6% (inactive)
17,CCOC(=O)c1csc(-c2ccc(COC(=O)c3ccccc3)o2)n1,115% (inactive)
